# HepG2 viability: qHTS for Inhibitors of TGF-b: Cytotox Counterscreen; AID 588856, 2011; Potency, µM (top dose mostly 46.1 µM), without a hit: at the highest dose activity change, negative = cytotoxicity, actives largely listed as cytotoxic; 410,000 tested, 0.76% active; HepG2 CAGA-GFP viability, ATP luminescence, 18 h; further: potency means the concentration at half of the fitted maximal effect
#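 CellTiter-Glo luminescence gave cytotoxicity after 18 hours at 37 degrees C. The cells were HepG2 CAGA-GFP in 1% FBS DMEM, stimulated with 500 pg/mL TGF-beta after compound addition. %Activity was normalised to no-cell wells (complete cell-killing) and DMSO (no toxicity), and curves were fitted and classified.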
# TGFb SMAD3 inh: qHTS for Inhibitors of TGF-b; HepG2 CAGA-GFP TGF-b/SMAD3 reporter, GFP fluorescence, 18 h; TGF-beta stimulated, 500 pg/mL final; Potency, µM (series often up to 46.1 µM), for inactives: at the highest dose activity, negative = inhibition, most hits filed as inhibitors; 410,000 tested, 1.2% active; AID 588855, 2011; further: potency means the concentration at half of the fitted maximal effect; on the % scale 0 is the no-effect control and ±100 the full control effect; nearly all actives have a fitted effect of over 65% in size
#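 Inhibition was scored as loss of TGF-beta-induced (500 pg/mL final, 18 hours, 37 degrees C) GFP in HEPG2 cells carrying a CAGA-GFP reporter, in DMEM with 1% FBS. Well GFP was summed per cell; Activity was normalised to unstimulated and stimulated DMSO wells, then concentration-response fitting.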
# IL1B secr inh: qHTS for Inhibitors of Inflammasome Signaling: IL-1-beta AlphaLISA Primary Screen | 360,000 tested, 4.7% active | activity change, % at 57.5 µM | THP-1 LPS/ATP IL-1B secretion, AlphaLISA, 16 h; hits give low values; in the data active means activity change below about -50%; inconclusive means mostly about -30% to -49%; further: on the % scale 0 is the no-effect control and ±100 the full control effect
#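 Secreted IL-1B measured by AlphaLISA bead assay after 16 h compound exposure of THP-1 cells; compounds (final up to 57.5 uM) added 1 h before LPS (250 ng/mL) and ATP (1.25 mM) stimulation; lower signal means less secretion.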
# HT1080 IDH1KD tx: qHTS for induction of synthetic lethality in tumor cells producing 2HG: qHTS for the HT-1080-IDH1KD cell line; HT-1080 IDH1 knockdown viability, ATP luminescence, 48 h; Potency, µM (highest dose often 46.1 µM), for the others: at the highest dose activity, negative = toxicity, usual class: cytotoxic; 360,000 tested, 2% active; AID 686971, 2013;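 further: potency means the concentration at half of the fitted maximal effect; 0% = DMSO wells and -100% = cell-free medium wells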
#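 In this qHTS, HT-1080 cells depleted of IDH1 are exposed for 48 h at 37 °C to compound titrations. Toxicity is scored from CellTiter-Glo luminescence, with DMSO as full viability and medium alone as none.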
# Giardia kill: Small Molecules that selectively kill Giardia lamblia: qHTS | Giardia lamblia trophozoite viability | activity change, % at 7.66 µM, hits read low | 340,000 tested, 0.15% active | AID 540267, 2011; in the data active means activity change below about -80%; inconclusive means between about -30% and that limit;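 further: parasites exposed to compound for two days anaerobically before the ATP read; on the % scale 0 is the no-effect control and ±100 the full control effect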
#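 Trophozoite viability was measured as ATP-dependent luminescence, read 15-30 min after reagent addition. Before that, parasites at 100 cells/well were exposed to compounds for 48 h, anaerobically, at 37 deg C.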
# HT1080-NT tox: qHTS for induction of synthetic lethality in tumor cells producing 2HG: qHTS for the HT-1080-NT fibrosarcoma cell line | 360,000 tested, 1.6% active | HT-1080-NT fibrosarcoma viability, CellTiter-Glo ATP luminescence, 48 h | AID 686970, 2013 | Potency, µM (top dose mostly 46.1 µM), without a hit: top-dose activity, negative = less viability, most hits filed as cytotoxic;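 further: NT is the 2HG producing partner of a matched IDH1 knockdown line; potency means the concentration at half of the fitted maximal effect; 0% = DMSO-treated cells and -100% = media-only wells without cells; nearly all actives have a fitted effect of over 55% in size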
#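 Compounds were tested in concentration-response format on HT-1080-NT cells for 48 hours at 37 degrees C. Cell viability came from CellTiter-Glo luminescence; curves were classified by r2, response magnitude and activity.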
# * hit, by the source's call; i = inactive; ? = inconclusive; / = no result shown. Sampled rows, rich in hits. Any-hit rate of the full collection: about 6.5%. Unless noted, the call rests on the fitted dose curve; in most records, active means well fitted curve in the direction sought with a large enough effect; inconclusive means small, poorly fitted or top-dose-only effect, or another doubt; inactive means no such curve, though single readings can be large; an effect the other way counts as inactive or inconclusive.
SMILES,HepG2 viability,TGFb SMAD3 inh,IL1B secr inh,HT1080 IDH1KD tx,Giardia kill,HT1080-NT tox
O=C1C2C3CCC(O3)C2C(=O)N1CCO (centres undefined),2%,3%,-6,11%,-5,-4%
CCn1c(O)c(C=Nc2ccc(S(N)(=O)=O)cc2)c(=O)n(CC)c1=S,-7%,-15%,-5,-1%,6,-16%
O=C(C1CC(c2ccc(F)cc2)=NO1)N1CCC2(CC1)OCCO2 (centres undefined),1%,18%,-13,7%,-13,2%
Oc1ccc(O)c2c1C1(Cl)C(Cl)=C(Cl)C2(Cl)C1(Cl)Cl,i,?,-61*,23µM*,-7,?
Cc1ccccc1NC1(C#N)CCCCC1,4%,19%,-2,-4%,-13,0%
Cc1ccc(C(=O)N[C@@H](C)CN2C3=NC[C@H](Cc4ccccc4)N3C[C@H]2Cc2ccc(O)cc2)cc1Br,11µM*,13µM*,-14,?,-2,?
O=[N+]([O-])c1ccc(Cl)c([N+](=O)[O-])c1,7.1µM*,5µM*,-110*,18µM*,-29,5.2µM*
Cc1ccc(S(=O)(=O)N2CCCCC2)cc1NC(=O)CSc1ncnc2ccccc12,17%,?,-97*,-3%,0,-2%
Cc1ccc(N2C(=O)NC(=O)/C(=C/c3ccc(-c4ccc(C(=O)O)c(Cl)c4)o3)C2=O)cc1,-2%,-6%,0,18%,18,24%
COc1ccc(NC2=NCC(C)S2)cc1 (centres undefined),-20%,-12%,-15,1%,-2,23%
COC(=O)C1=C(c2ccc(F)cc2OCc2ccccc2)C[C@@H]2CC[C@H]1N2C(=O)N1CCCCC1,-27%,-20%,8,-16%,-20,?
O=C1NC(=O)N(Cc2ccccc2)C(=O)/C1=C\C=C\c1ccco1,-15%,10µM*,-212*,3.7µM*,7,?
C[C@H]1COC2=C1C(=O)C(=O)c1c2ccc2c1CCCC2(C)C,10µM*,4.5µM*,-21,-28%,-23,?
CC(C)(C)C(=O)O[C@H]1CC[C@@]2(C)C(=CC(=O)C3C2CC[C@]2(C)C(=O)[C@@H](F)CC32)C1 (some centres undefined),8%,10%,-77*,-2%,0,0%
C/C(=C\c1ccc(N(C)C)cc1)[N+](=O)[O-],10µM*,?,-107*,6.3µM*,-23,11µM*
CC1CCC(C(C)C)C(OC(=O)Cn2c(COc3ccccc3)[n+](C)c3ccccc32)C1 (centres undefined),20µM*,13µM*,-105*,12µM*,7,12µM*
COc1ccc(CCNC(=O)N2c3ccccc3Sc3ccccc32)cc1,-26%,?,?,-28%,0,-24%
NC(Cc1ccc(C(F)(F)F)cc1)c1csc(Nc2nncc3ccccc23)n1 (centres undefined),-79%,?,-67*,?,/,?
Cc1ccc(-n2c(C)cc(/C=C3/C(=O)NC(=O)N(C)C3=O)c2C)cc1,-11%,-3%,25,0%,16,-4%
Nc1ccc(C2(c3ccc(N)cc3)c3ccccc3-c3ccccc32)cc1,-1%,?,-171*,16µM*,10,?
COc1ccc(CCNC(C)CCc2ccc(OC)cc2)cc1 (centres undefined),-23%,13%,-64*,-26%,9,?
FC(F)(F)c1ccc(CNCCc2c[nH]c3ccccc23)cc1,-34%,-9%,-16,-1%,-23,17%
O=[N+]([O-])c1ccc2c(c1)C(c1ccccc1)=NCCN2,-12%,0%,-15,-19%,15,-21%
O=C(NC1C=CS(=O)(=O)C1)c1sc2ccccc2c1Cl (centres undefined),-20%,-2%,-97*,11µM*,4,16µM*
CC(C)CNc1c2c(nc3ccccc13)CCC2,-13%,-21%,-60*,-22%,-9,-7%
SMILES,HepG2 viability,TGFb SMAD3 inh,IL1B secr inh,HT1080 IDH1KD tx,Giardia kill,HT1080-NT tox
CCN(CC)C(=O)Cn1cc(/C=C2\C(=O)NC(=O)N(c3ccccc3F)C2=O)c2ccccc21,-68%,?,-94*,?,-17,?
CN1CCN(c2cccc3c2C(=O)c2ccccc2C3=O)CC1,-22%,2%,-60*,-18%,24,-21%
COc1ccc(OCCn2cc(/C=C(\C#N)C(=O)NCc3ccco3)c3ccccc32)cc1,-28%,?,?,-30%,12,?
CCOc1cc2c(cc1OCC)-n1cccc1C(c1ccccc1O)NC2 (centres undefined),-24%,-20%,-4,?,13,?
CCn1c(C)cc(/C=C2\C(=O)NC(=O)N(c3ccccc3C)C2=O)c1C,1%,19%,8,5%,-1,1%
O=C1NCN(c2ccccc2)C12CCN(CCCC(c1ccc(F)cc1)c1ccc(F)cc1)CC2,10µM*,11µM*,-16,9.2µM*,-4,8.2µM*
N#CC1=C(N)C(C#N)(C#N)C(c2ccncc2)C2CN(C(=O)OCc3ccccc3)CC=C12 (centres undefined),-45%,?,?,21µM*,9,?
CCOP(=O)(OCC)c1nc(-c2ccc(F)cc2)oc1NCc1ccccc1,-7%,-5%,-54*,-8%,22,?
O=c1c2ccccc2nc(-c2ccccc2)n1-n1cccc1,-3%,-10%,11,2%,-16,7%
O=C1NC(=O)C(=Cc2ccc(Sc3ccccc3)o2)C(=O)N1,-185%,-49%,-100*,13µM*,10,18µM*
CCN(CC)c1nc2c(C)cccn2c(=O)c1C=C1C(=O)NC(=O)NC1=O,-11%,0%,-23,-2%,-28,-2%
C[n+]1c2cc(N)ccc2cc2ccc(N)cc21,-28%,-100%,-108*,2.3µM*,?,2.3µM*
CCOC(=O)c1ccccc1N,-1%,2%,-3,/,?,/
CCN(CC)S(=O)(=O)N1CCC(C(=O)N2CCC3(CC2)OCCO3)CC1,-24%,-11%,-10,2%,-7,9%
CCN(C(=O)COC(=O)c1cn(C)c2ccccc12)c1ccc(F)cc1,-13%,-23%,-30,6%,0,10%

# Source: PubChem (National Center for Advancing Translational Sciences (NCATS))
